PubChem BioAssay AID651636 (Sanford-Burnham Center for Chemical Genomics, 2012)
The campaign covered roughly 360,000 compounds. About 3,000 (0.83%) were called active. What follows is part of a selection rich in actives, with near analogues and random picks from the rest. A number with no mark means an inactive call. Rule as the data show it: active = inhibition above about 38%; inactive = the rest.

Each compound was assayed against G-protein coupled receptor 183 (Homo sapiens) (UniProt P32249) (assay: EBI2 receptor antagonists, beta-arrestin recruitment, primary screen, cell-based, luminescence, 7a,25-OHC stimulation, uHTS (AID 651636;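 also: enzyme fragment complementation signal reports receptor beta-arrestin coupling in cells; 0% = agonist plus DMSO wells and 100% = wells without agonist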)). Details: 7a,25-OHC stimulated, at 5 µM, hits give high values.
Sequence of G-protein coupled receptor 183 (Homo sapiens) (P32249 whole entry, looked up, the tested form may be a part): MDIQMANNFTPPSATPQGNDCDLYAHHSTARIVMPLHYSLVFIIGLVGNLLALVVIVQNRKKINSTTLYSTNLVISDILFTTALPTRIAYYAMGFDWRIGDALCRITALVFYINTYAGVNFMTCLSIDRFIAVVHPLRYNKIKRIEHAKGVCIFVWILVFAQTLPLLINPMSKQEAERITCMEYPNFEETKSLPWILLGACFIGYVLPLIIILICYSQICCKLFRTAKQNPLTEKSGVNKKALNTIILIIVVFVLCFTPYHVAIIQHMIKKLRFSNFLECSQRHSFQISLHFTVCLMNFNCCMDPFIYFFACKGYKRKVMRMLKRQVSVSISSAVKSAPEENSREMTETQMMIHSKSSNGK

SMILES | inhibition
Cc1ccc(S(=O)(=O)N2CC3C(=O)C[C@@H](c4ccccc4Cl)N(S(=O)(=O)c4ccc(C)cc4)C3CC2c2ccccc2)cc1 (some centres not stated) | 17%
O=[N+]([O-])c1c(NCCO)cc(Sc2nc3ccccc3s2)c2nonc12 | 51.4% (active)
O=C(/C=C/c1cccc([N+](=O)[O-])c1)OCC(=O)N1CCOCC1 | 1.92%
Cc1ccc(OCC(=O)N2CCN(C(=O)c3cccnc3)CC2)cc1 | 50.4% (active)
CCN(CC(=O)NCc1cccs1)C(=O)c1ccccc1F | 0.894%
Fc1ccc(N2CCN(Cc3cnc(Oc4ccc(Br)cc4)s3)CC2)cc1 | 46.4% (active)
COc1ccc(NC(=O)CCNS(=O)(=O)c2ccc3c(c2)c(=O)n(C)c(=O)n3C)cc1OC | -1.47%
Nc1[nH][nH]c(=O)c1N=Nc1ccc2c(c1)OCO2 | -4.76%
CC(C)OC(=O)CN1C(=O)C(=O)c2ccccc21 | 54.2% (active)
COc1cccc(NC(=O)CS(=O)(=O)c2cn(CC(=O)N3CCOCC3)c3ccccc23)c1 | 3.35%
COc1ccc([C@H]2CC(=O)C=C(c3ccc(OC(F)(F)F)cc3)C2)cc1OC | 31%
CCc1nn(CCCC(=O)NC(C)c2ccccc2)c(=O)c2cc3occc3n12 (configuration not stated) | -11%
Clc1cccc(N=C2NN=C(c3ccc4c(c3)OCCO4)CS2)c1 | 49.5% (active)
Cc1ccc(-c2cc(C(F)(F)F)n3ncc(C(=O)N4CCCCC4c4cccnc4)c3n2)cc1 (configuration not stated) | 19.8%
O=C(CCNS(=O)(=O)c1ccccc1)NCCSc1ccc(Br)cc1 | 51.2% (active)
CC1(C(=O)Nc2ccc3c(c2)OCCO3)CCN1C(=O)Cc1cc(F)ccc1F (configuration not stated) | -9.9%
Cc1noc(C)c1-c1ccc(C(=O)NCc2ccncc2)c2occc12 | -22.7%
O=C(Cc1ccccn1)c1ccc(O)cc1O | 9.45%
CC(C)(C)C(=O)Nc1cccc(-c2ccc[nH]2)n1 | -1.86%
O=C(/C=C/c1cn(-c2ccccc2)nc1-c1ccc2c(c1)OCCO2)NCCCN1CCOCC1 | 3.63%
COc1ccc([C@H]2CC(=O)C=C(c3ccc(C)cc3)C2)cc1 | 81.1% (active)
COCCCNc1ccn2nc(-c3ccc(CC(C)C)cc3)cc2n1 | 36.9%

SMILES | inhibition
COC(=O)c1ccc(NC(=O)c2cc3c(CO)cnc(C)c3oc2=Nc2cccc(C(N)=O)c2)cc1 | 12.4%
CC(=O)c1ccc(OCC(=O)N(C)C2CCS(=O)(=O)C2)cc1 (configuration not stated) | -3.69%
CCOc1ccccc1N1CCN(C(=O)c2ccc3[nH]c(C)c(C)c3c2)CC1 | 18.2%
O=C(NCc1ccc(F)cc1)c1cc(C2CCCCN2C(=O)C2CCCCC2)on1 (configuration not stated) | 13.6%
O=C(/C=C/c1ccccc1[N+](=O)[O-])OCC(=O)N1CCCC1 | -0.221%
CC1(C)NC(=O)N(CC(=O)Nc2ccc(-c3ccccc3)cc2)C1=O | -7.07%
CCN1CCN(C(=O)CCN2C(=O)c3ccccc3C2=O)CC1 | 5.39%
Cc1cc(C)c(C#N)c(SCc2ccc3c(c2)OCO3)n1 | -1.67%
CN1C(=O)CC(N2CCN(c3ccccn3)CC2)C1=O (configuration not stated) | 1.43%
CCCCc1ccc(NS(=O)(=O)c2cccc(C(=O)N3CCCN(C)CC3)c2)cc1 | -4.46%
Cc1ccc2c(C)c(C(=O)N3CCN(c4ccncc4)CC3)oc2c1C | 1.76%
CCCn1nc(NC(=O)C(C)C)c2cc3cc(OC)ccc3nc21 | 16.4%
O=C(NCCNc1ccc([N+](=O)[O-])cc1)c1cccc2c(Br)cccc12 | 44.2% (active)
Cc1ccc(CN2CC(C(=O)NNC(=O)Cn3ccc(C(F)(F)F)n3)CC2=O)cc1 (configuration not stated) | 7.75%
Cc1ccc2oc(=O)c3cnn(CC(=O)N(Cc4ccco4)C4CCCCC4)c3c2c1 | 86.2% (active)
CC1CCCCC1NC(=O)/C(C#N)=C/C=C/c1ccccc1[N+](=O)[O-] (configuration not stated) | 8.62%
Cc1cs/c(=N\N=C\c2ccc(O)cc2)n1Cc1ccco1 | 50.6% (active)
Cc1c(NC(=O)C(C)OC(=O)c2cc3c4ccccc4n(C)c3s2)c(=O)n(-c2ccccc2)n1C (configuration not stated) | -12.7%
C/C(Cl)=C\Cn1c(Nc2cccc(C)c2)nc2c1c(=O)n(C)c(=O)n2C | 22.8%
Cc1cccc(NC(=O)CN2CCN(C(=O)C3CCN(C(=O)/C=C/c4ccccc4)CC3)CC2)c1C | 79.2% (active)
COc1ccc(-c2cc(NC=O)c3ncc(-c4cc(OC)c(OC)c(OC)c4)n3c2)c(OC)c1 | 15.5%
O=C(O)C1=C(C(=O)O)C2CCC1C2 | 6.95%

SMILES | inhibition
Cc1ccc(S(=O)(=O)NCC(=O)N(CC(=O)NC2CCCCC2)Cc2ccco2)cc1 | -11.2%
Cc1ccc(-n2ncc3c2ncn2nc(-c4ccco4)nc32)c(C)c1 | -1.3%
Cc1cc(C)cc(NC(=O)NC2CCN(CC(=O)Nc3cccc(Cl)c3C)CC2)c1 | 18.1%
CCc1ccc(Nc2ncc3c(n2)CC(c2ccco2)CC3=O)cc1 (configuration not stated) | 14.2%
O=C1C=C(c2cc(C(F)(F)F)cc(C(F)(F)F)c2)C[C@@H](c2ccc3c(c2)OCO3)C1 | 14%
Cc1cccc(C(=O)NNC(=O)CSc2nnc(C(C)C)n2C)c1 | 2.91%
CC(C)[C@H](NC(=O)c1ccc(F)cc1)C(=O)OCC(=O)NC(=O)c1cccn1C | -1.33%
O=C(O)C1CC=CCC1C(=O)NCCc1ccccc1 (configuration not stated) | -5.64%
CC(Oc1ccc(F)cc1)C(=O)N1CCN(c2ncccn2)CC1 (configuration not stated) | -0.409%
Cc1ccc(CN2CC(C(=O)N3CCN(S(=O)(=O)c4ccccc4)CC3)CC2=O)cc1 (configuration not stated) | 3.15%
CCOc1ccc(CCN2C(=S)N([C@@H](CC(C)C)CN3CCC[C@@H]3CN3C(=S)NC[C@@H]3Cc3ccc(O)cc3)C[C@@H]2CC(C)C)cc1 | 17.1%
Cc1cc(C)cc(Oc2nc3c(C)cccn3c(=O)c2/C=C(\C#N)C(=O)NC2CCS(=O)(=O)C2)c1 (configuration not stated) | 50.3% (active)
CC(=O)c1ccc(S(=O)(=O)N2CCN(c3nc4c(C)c(C)ccc4cc3C#N)CC2)cc1 | 15.8%
O=C(CNC(=O)c1ccccc1Br)NCCSc1ccc(Br)cc1 | 22%
COC(=O)CNC(=O)C(CCSC)NC(C)=O (configuration not stated) | 5.29%
CC(C)CCNC(=O)CCNS(=O)(=O)c1ccc(Cl)cc1 | -4.48%
CN(C)c1nc(=Nc2cccc(Cl)c2)ss1 | 1.94%
O=C(/C=C/c1ccc(Cl)cc1)N1CCN(c2ccccc2[N+](=O)[O-])CC1 | 93.1% (active)
CCOc1ccc(S(=O)(=O)NCCC(=O)NCC2CCCO2)cc1 (configuration not stated) | -4.42%
O=C(COc1ccccc1)Nc1ccc(N2CCN(C(=O)c3cccs3)CC2)cc1 | 3.87%
C=CCN(Cc1nc(-c2cc(OC)c3c(c2)OCO3)oc1C)C1CCS(=O)(=O)C1 (configuration not stated) | -4.13%
Cc1ccc(C)c(C(=O)N2CCC(n3nccc3NC(=O)C3CC3)CC2)c1 | 5.07%

SMILES | inhibition
Cc1cccc(OCC(O)CN2CCN(S(=O)(=O)c3ccc(C)cc3C)CC2)c1 (configuration not stated) | 54.6% (active)
O=C(NNC1=C(C(=O)C(F)(F)F)CCC1)c1ccncc1 | 8.49%
COc1ccc(N2CCN(c3ccc([N+](=O)[O-])nc3)CC2)cc1 | 6.82%
CCOc1ccc(CCN2C(=O)C(=O)N([C@@H](CC(C)C)CN3CCC[C@H]3CN3C(=O)C(=O)NC[C@@H]3Cc3ccccc3)C[C@@H]2CC(C)C)cc1 | -13.2%
CC(=O)c1c(C)[nH]c(C(=O)OCC(=O)Nc2c(C)n(C)n(-c3ccccc3)c2=O)c1C | 8.82%
Cc1ccc(SCCC(=O)NC(C(C)C)C(C)C)cc1 | 5.4%
Cc1nnc(SC(C)C(=O)c2c[nH]c3ccccc23)n1C1CC1 (configuration not stated) | -6.27%
COc1ccc(/C=C/C(=O)NC(=S)N2CCCC(C(N)=O)C2)cc1 (configuration not stated) | -8.77%
C=CCn1c(C(C)NC(=O)CC)nc2ccccc21 (configuration not stated) | -24.2%
O=C(NCc1ccc(Cl)cc1)c1cc2c(nc3sccn32)s1 | 12.5%
COc1cc(NC(=O)COC(=O)CSc2ccc3ccccc3c2)c(C)cc1[N+](=O)[O-] | -6.04%
CC(NC(=O)C1CCCN(S(=O)(=O)c2ccc(-n3cnnn3)cc2)C1)c1ccc(F)cc1 (configuration not stated) | -4.68%
Cc1cc(F)ccc1NC(=S)NCCc1ccccc1 | 1.81%
OC[C@@H]1CN(Cc2ccncc2)C[C@H](n2cnc3c(N4CCN(c5ccccc5)CC4)ncnc32)O1 | 13.5%
CN1CCc2ccccc2C1Cc1ccccc1NC(=O)c1sc2ccccc2c1Cl (configuration not stated) | 65.6% (active)
CCC(C(=O)OC)n1cnc2c(oc3ccccc32)c1=O (configuration not stated) | 3.69%
Cc1cccc(N=C2NC(=O)/C(=C/c3cn(C)c4ccccc34)S2)c1 | 45% (active)
Cc1cccc(-c2nc3c(c(SCC(=O)N4CCOCC4)n2)CCCC3)c1 | 4.2%
O=C(NCc1ccccc1)C1CCCN(S(=O)(=O)c2cccs2)C1 (configuration not stated) | -3.94%
CC(CNS(=O)(=O)c1ccc(Br)cc1)CN(C)C (configuration not stated) | 0.0488%
COc1ccc(NC(=O)/C(Cl)=C(/Cl)S(=O)Cc2ccc(C)cc2)cn1 (configuration not stated) | 68.1% (active)
